In PubChem BioAssay:
For part of these data: Results with a measured potency or affinity are listed apart. Activity calls are given as the source filed them.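 How the source made its calls, unless noted: active means primary screen hit whose calcium fluorescence ratio, in both repeats, exceeds the weak agonist control mean by 3 SD; inactive means the rest.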

Key:
[1] = tested on: TRPC4 beta (transient receptor potential cation channel C4), mouse; experiment: TRPC4 cation channel opening, retest – cell-based, Fluo4 calcium, HEK293 TRPC4beta/mu-opioid, duplicates, 10 µM, confirmation (AID 2426;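 active means fluorescence ratio normalized to control raised more than 50% in primary screen plus both repeat runs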); settings: Fluo4 calcium fluorescence, at 10 µM; hits give high values
[2] = tested on: transient receptor potential cation channel C4 beta (TRPC4), mouse; experiment: TRPC4 cation channel opening, second retest – cell-based, second round, Fluo4, HEK293 TRPC4beta/mu-opioid, 1 µM, confirmation (AID 2461;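 active means primary screen active and over 50% activation in each of two duplicate runs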); settings: Fluo4 calcium fluorescence, at 1 µM; hits give high values
[3] = tested on: TRPC4 (transient receptor potential cation channel C4 beta), mouse; experiment: potentiation of DAMGO EC20 TRPC4 response – cell-based, second round, Fluo-4, HEK293 TRPC4beta/mu-opioid, 1 µM, confirmation (AID 2554;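 active means primary screen hit whose fluorescence ratio, in both repeats, exceeds the weak agonist control mean by 3 SD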); settings: DAMGO EC20, Fluo-4 calcium flux, at 1 µM; hits give high values
[4] = tested on: TRPC4 beta (transient receptor potential cation channel C4), mouse; experiment: potentiation of DAMGO EC20 TRPC4 response – cell-based, Fluo-4, HEK293 TRPC4beta/mu-opioid, confirmation (AID 2555); settings: DAMGO EC20, Fluo-4 calcium flux, at 10 µM; hits give high values
[5] = target: Short transient receptor potential channel 4 (Mus musculus) (UniProt Q9QUQ5); experiment: blockers of DAMGO-evoked TRPC4 calcium flux – cell-based, Fluo4, HEK293 TRPC4beta/mu-opioid, confirmation (AID 2636;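 active means calcium signal cut by more than 3 SD below the full-agonist control yet still positive, in both repeats and the earlier primary screen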); settings: at 10 µM; hits give high values
[6] = target: Short transient receptor potential channel 4 (Mus musculus) (UniProt Q9QUQ5); experiment: blockers of DAMGO-evoked TRPC4 calcium flux – cell-based, second round, Fluo4, HEK293 TRPC4beta/mu-opioid, 1 µM, confirmation (AID 2637;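 active means calcium signal ratio cut to more than 3 SD under the fully stimulated control mean yet still positive, in both repeats and the primary screen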); settings: at 1 µM; hits give high values
[7] = target: Short transient receptor potential channel 4 (Mus musculus) (UniProt Q9QUQ5); experiment: calcium entry via TRPC4 opening agents – cell-based, HEK293 TRPC4/mu-opioid, Fluo-4 calcium, dose response (AID 434937;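 active means primary screen activator hit with a dose response curve and TRPC4 channel activation at any tested dose; inactive means no activation, no dose response, or not a primary hit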)
[8] = target: Short transient receptor potential channel 4 (Mus musculus) (UniProt Q9QUQ5); experiment: potentiation of DAMGO-evoked TRPC4 calcium signal – cell-based, HEK293 TRPC4/mu-opioid, Fluo-4 calcium, EC20 DAMGO, dose response (AID 434941;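 active means earlier screen potentiator hit that boosts the TRPC4 ion channel at some dose, with a dose response; inactive means no potentiation, no dose response, or not a prior hit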;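 further: calcium entry triggered by an EC20 dose of DAMGO at the co-expressed mu-opioid receptor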)
[9] = target: Short transient receptor potential channel 4 (Mus musculus) (UniProt Q9QUQ5); experiment: block of DAMGO-driven TRPC4 calcium entry – cell-based, HEK293 TRPC4/mu-opioid, Fluo-4 calcium, dose response (AID 434942;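 active means primary screen inhibitor hit that blocks the TRPC4 channel at some tested dose, yielding a dose curve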)
[10] = target: Short transient receptor potential channel 6 (Mus musculus) (UniProt Q61143); experiment: TRPC6 blockade by TRPC4 inhibitor hits – cell-based, HEK293, membrane potential dye, duplicate, selectivity assay for TRPC4 inhibitor project, confirmation (AID 434948;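 active means active in primary screen and both duplicates, each dropping signal beyond three positive-control SD with fluorescence still positive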); settings: HEK293 TRPC6, membrane potential dye fluorescence, at 10 µM, stimulated with maximal-effect acetylcholine; hits give high values
[11] = target: Short transient receptor potential channel 6 (Mus musculus) (UniProt Q61143); experiment: TRPC6 opening by TRPC4 activator hits – cell-based, HEK293, membrane potential dye, duplicate, selectivity assay for TRPC4 activator project, confirmation (AID 434950;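 active means membrane potential signal rise above negative control mean plus 3 SD in both duplicates, also active in the earlier TRPC4 screen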); settings: HEK293 TRPC6, membrane potential fluorescence, at 10 µM; activation: hits give high values; outcome: activation
[12] = target: Short transient receptor potential channel 6 (Mus musculus) (UniProt Q61143); experiment: positive modulators of mouse TRPC6 channel – HEK293 cells, membrane potential dye, duplicate, selectivity assay for TRPC4 potentiator project, confirmation (AID 434952;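 active means compound raising the membrane signal above positive-control mean plus 3 SD in both repeats, and a primary screen hit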); settings: HEK293 TRPC6, membrane potential dye fluorescence, at 10 µM, maximal acetylcholine added after compound; hits give high values
[13] = target: Short transient receptor potential channel 4 (Mus musculus) (UniProt Q9QUQ5); experiment: calcium flux activators in TRPC4/5HT1a cells, counter-screen for TRPC4 activator project, cell-based, second counter screen, HEK293 TRPC4/5HT1a, Fluo-4 (AID 434977;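 active means calcium signal rise above buffer-control mean plus 5 SD in both duplicates, and also a hit in the primary screen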); settings: Fluo-4 calcium flux, at 10 µM; hits give high values
[14] = serotonin-gated TRPC4 signal block – cell-based, second counter screen, HEK293 TRPC4/5HT1a, Fluo-4, counter-screen for TRPC4 inhibitor project, confirmation (AID 434978;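 active means primary screen active whose calcium signal fell more than 3 SD beyond the full-serotonin control mean in both duplicate plates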;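 further: serotonin given first at submaximal then at maximal dose after compound preincubation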); settings: Fluo-4 calcium flux, at 10 µM, serotonin added to trigger calcium flux; hits give high values
[15] = tested on: TRPC4 (mouse), co-expressed with 5HT1a in HEK293; experiment: enhancement of serotonin-evoked TRPC4 response – cell-based, second counter screen, HEK293 TRPC4/5HT1a, Fluo-4, counter-screen for TRPC4 potentiator project, confirmation (AID 434979;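 active means signal rise over 3 SD above mean of control wells given weak agonist, in both repeats and first screen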); settings: Fluo-4 calcium flux, at 10 µM, serotonin added at its EC20 dose; hits give high values
[16] = nonspecific calcium rise without TRPC4 – cell-based, HEK293 mu-opioid receptor line, counter-screen for TRPC4 activator project, confirmation (AID 449723;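 active means hit in primary screen, with calcium signal over 5 SD above buffer well mean in both duplicates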;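 further: counter screen cells carry the mu-opioid receptor alone and lack TRPC4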); settings: HEK293 mu-opioid cells, Fluo-4 calcium fluorescence, at 10 µM; hits give high values
[17] = nonspecific potentiation of DAMGO calcium response – cell-based, HEK293 mu-opioid receptor line, counter-screen for TRPC4 allosteric potentiator project, confirmation (AID 449724;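 active means calcium signal rise more than 3 SD above the low-dose agonist control mean, in both duplicate plates and the primary screen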); settings: HEK293 mu-opioid receptor cells, Fluo-4 calcium flux, at 10 µM, compound added before EC20 DAMGO stimulus; hits give high values

Measured: potentiation

Sequence of Short transient receptor potential channel 6 (Mus musculus) (Q61143 whole entry, looked up): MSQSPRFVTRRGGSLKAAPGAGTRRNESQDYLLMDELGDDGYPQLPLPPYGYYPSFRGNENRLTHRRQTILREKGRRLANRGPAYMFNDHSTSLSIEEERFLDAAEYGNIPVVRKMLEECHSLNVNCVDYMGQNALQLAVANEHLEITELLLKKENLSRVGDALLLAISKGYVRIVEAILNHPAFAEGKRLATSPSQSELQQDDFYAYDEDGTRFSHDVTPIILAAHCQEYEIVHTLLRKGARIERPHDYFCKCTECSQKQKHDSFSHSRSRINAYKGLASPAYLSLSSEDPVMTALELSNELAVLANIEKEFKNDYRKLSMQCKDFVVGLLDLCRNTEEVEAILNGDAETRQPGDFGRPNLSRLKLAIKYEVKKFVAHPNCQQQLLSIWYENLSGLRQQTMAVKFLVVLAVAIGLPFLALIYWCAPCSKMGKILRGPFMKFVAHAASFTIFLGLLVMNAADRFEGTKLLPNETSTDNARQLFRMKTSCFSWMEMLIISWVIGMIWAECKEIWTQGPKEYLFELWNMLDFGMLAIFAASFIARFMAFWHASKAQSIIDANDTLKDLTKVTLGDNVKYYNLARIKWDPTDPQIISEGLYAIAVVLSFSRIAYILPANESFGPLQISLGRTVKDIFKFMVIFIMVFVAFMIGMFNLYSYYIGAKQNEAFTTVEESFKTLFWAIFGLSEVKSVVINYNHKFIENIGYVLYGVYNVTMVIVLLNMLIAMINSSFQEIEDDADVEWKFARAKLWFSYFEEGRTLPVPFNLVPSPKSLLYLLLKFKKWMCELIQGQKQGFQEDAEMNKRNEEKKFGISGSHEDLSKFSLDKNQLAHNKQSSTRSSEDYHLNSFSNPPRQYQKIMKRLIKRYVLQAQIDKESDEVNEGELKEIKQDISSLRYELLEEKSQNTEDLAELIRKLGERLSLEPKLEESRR
Sequence of Short transient receptor potential channel 4 (Mus musculus) (Q9QUQ5 whole entry, looked up): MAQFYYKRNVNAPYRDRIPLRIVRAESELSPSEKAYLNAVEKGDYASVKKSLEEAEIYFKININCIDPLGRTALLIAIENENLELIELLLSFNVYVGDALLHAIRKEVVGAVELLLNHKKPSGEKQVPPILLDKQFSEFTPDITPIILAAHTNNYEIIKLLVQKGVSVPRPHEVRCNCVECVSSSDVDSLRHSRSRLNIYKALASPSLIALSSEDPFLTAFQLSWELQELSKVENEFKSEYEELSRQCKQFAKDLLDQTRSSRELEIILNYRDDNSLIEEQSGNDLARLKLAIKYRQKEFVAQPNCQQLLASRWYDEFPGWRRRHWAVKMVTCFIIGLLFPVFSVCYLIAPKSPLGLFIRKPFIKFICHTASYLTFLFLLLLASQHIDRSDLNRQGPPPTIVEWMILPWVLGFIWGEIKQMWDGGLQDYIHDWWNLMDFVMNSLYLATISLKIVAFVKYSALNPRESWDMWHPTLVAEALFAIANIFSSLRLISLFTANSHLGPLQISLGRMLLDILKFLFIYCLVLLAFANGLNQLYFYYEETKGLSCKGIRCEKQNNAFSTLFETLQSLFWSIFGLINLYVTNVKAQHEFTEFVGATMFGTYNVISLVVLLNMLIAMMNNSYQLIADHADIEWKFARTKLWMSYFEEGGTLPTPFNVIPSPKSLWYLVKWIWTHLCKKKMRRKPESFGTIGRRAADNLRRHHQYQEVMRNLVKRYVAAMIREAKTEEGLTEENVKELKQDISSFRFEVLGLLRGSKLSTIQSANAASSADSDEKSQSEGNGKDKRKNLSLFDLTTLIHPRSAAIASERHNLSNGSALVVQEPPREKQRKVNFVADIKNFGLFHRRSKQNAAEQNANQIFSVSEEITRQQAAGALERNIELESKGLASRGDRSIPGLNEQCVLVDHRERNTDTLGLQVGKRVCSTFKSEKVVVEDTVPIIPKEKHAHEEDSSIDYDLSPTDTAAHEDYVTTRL

Cc1cc(Nc2ccccc2O)c2ccccc2n1
inactive: all assays above

Cc1ccc(C2N(c3cccc(Cl)c3)C(=O)C3CCCN32)o1 (stereo not given)
active: [3] 19% | [4] 16% | [15] 13.4%
inactive: all other assays above

CCN(CC(=O)NCc1ccc(Cl)cc1)CC(=O)NC1(C#N)CCCC1
inactive: all assays above

CCn1c2ccc(F)cc2c2nnc(NN)nc21
active: [3] 27% | [4] 73%
inactive: all other assays above

CC(=O)c1ccc(OCC(O)CN2CCN(S(=O)(=O)c3c(C)cc(C)cc3C)CC2)cc1 (stereo not given)
active: [3] 20% | [4] 23% | [15] 27.2%
inactive: all other assays above

C=C(C)COc1ccc(-c2nc(N)ncc2-c2ccccc2OC)c(O)c1
active: [15] 8.86%
inactive: all other assays above

N=c1oc2ccc(Cl)cc2cc1C(=O)NC1CCCCCC1
inactive: all assays above

CC1(C)CC(=O)C(C=NCCN2CCN(C3CC(=O)N(c4cccc(Br)c4)C3=O)CC2)=C(O)C1 (stereo not given)
active: [3] 12% | [15] 16.8%
inactive: all other assays above

Cc1ccccc1-n1c(=O)c2c(n3cnnc13)-c1ccccc1CC21CCCCC1
active: [15] 10.5%
inactive: all other assays above

O=C(COC(=O)c1ccccn1)Nc1nc(-c2ccccc2)cs1
inactive: all assays above

N=c1c(C(=O)NCc2ccc(F)cc2)cc2c(=O)n3ccccc3nc2n1Cc1ccco1
active: [4] 17%
inactive: all other assays above

CSc1ccc(CN(C)C(C)C(=O)NCc2ccccc2)cc1 (stereo not given)
inactive: all assays above

Cc1oc(-c2cccc(F)c2)nc1CN(Cc1ccccc1)C[C@@H]1CCC(=O)N1
inactive: all assays above

O=C(Cc1cccs1)Nc1nc(-c2ccc(F)cc2F)cs1
active: [3] 24% | [4] 65% | [15] 91.9%
inactive: all other assays above

Cc1cc(C)c(S(=O)(=O)N2CCN(C)CC2)c(C)c1
active: [3] 9% | [15] 12.4%
inactive: all other assays above
